Results published in PubChem BioAssay (NCATS).
Records with an inconclusive call do not appear. The source made the active and inactive calls. Unless noted, the call rests on the fitted dose curve; in most records, active means well fitted curve in the direction sought with a large enough effect; inconclusive means small, poorly fitted or top-dose-only effect, or another doubt; inactive means no such curve, though single readings can be large; an effect the other way counts as inactive or inconclusive.

Tests used:
[1] = AP1 Signaling Pathway (AID 357; active means well fitted curve in either direction with a large enough effect, not every such curve was filed as active;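 further: ME-180 reporter cells stimulated with EGF at its EC50 level; on the % scale 0 is the no-effect control and ±100 the full control effect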); conditions: ME-180 AP-1-bla reporter, EGF-induced, beta-lactamase ratio, 5 h; at 7.69 µM (top of the series) unless noted
How it was run: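 Beta-lactamase reporter under AP-1 response element, ME-180 background. Stimulus: EC50 EGF. Compound exposure 5 h, 37 °C. Detection: CCF4, 2.5 h RT, 460/530 nm. Values: AC50 from titration.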

[2] = molecular target: Cytochrome P450 1A2 (Homo sapiens) (UniProt P05177); experiment: p450-cyp1a2 (AID 410; calls by dose curve;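 further: -100% = full effect of reference inhibitor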)
How it was run: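 O-Demethylation of luciferin 6' methyl ether by human CYP1A2 is monitored as luciferase luminescence. Substrate sits at Km (100uM); enzyme is 20nM. Values are scaled to 57 uM furafylline as maximal inhibition.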

[3] = NFAT Signaling Pathway (AID 444; active means well fitted curve in either direction with a large enough effect, not every such curve was filed as active;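 further: carbachol stimulus at about its EC50 of 1 µM final; on the % scale 0 is the no-effect control and ±100 the full control effect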); conditions: Jurkat NFAT-bla M1, carbachol, beta-lactamase ratio, 5 h; at 7.69 µM (top of the series) unless noted
How it was run: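 Jurkat cells with NFAT-driven β-lactamase reporter and co-expressed M1 receptor, stimulated with carbachol (final 1 uM, ~EC50), compound titration, 5 h at 37 °C. CCF4 loaded 1 h at RT; 460/530 nm ratio gave %activity and AC50.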

[4] = Stat Signaling Pathway (AID 446; active means well fitted curve in either direction with a large enough effect, not every such curve was filed as active;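 further: ME-180 cervical cancer cells given 40 pM IL-6 alongside compound; SIE-controlled beta-lactamase reporter measured as 460/530 nm FRET emission ratio; on the % scale 0 is the no-effect control and ±100 the full control effect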); conditions: ME-180 SIE beta-lactamase reporter, IL-6 stimulated, 5 h; at 7.69 µM (top of the series) unless noted
How it was run: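 Emission at 460 and 530 nm (excitation 405 nm) reports SIE-controlled beta-lactamase in ME-180 cells. Cells received compound with 40 pM IL-6 for 5 hrs at 37 C; data scaled between 300 pM IL-6 and 125 nM JAK-inhibitor controls.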

[5] = molecular target: Glucocorticoid receptor (Homo sapiens) (UniProt P04150); experiment: GR-GFP Redistribution (AID 450;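 active means compounds whose dose series gives a full or clear partial fitted curve of increased nuclear translocation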; further: potency means the concentration at half of the fitted maximal effect); conditions: U2OS GR-GFP nuclear translocation, laser cytometry, 2 h
[6] = molecular target: Glucocorticoid receptor (Homo sapiens) (UniProt P04150); experiment: GR-EFC Redistribution (AID 451; calls by dose curve; further: potency means the concentration at half of the fitted maximal effect); conditions: CHO-K1 GR-EFC translocation, beta-gal luminescence, 2 h
How it was run: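 CHO-K1 cells expressing nuclear EA and GR-ED fragments of b-gal; compounds titrated up to 46 uM final, 2 h at 37 C. GR nuclear translocation read as complemented b-gal luminescence after 1 h RT detection.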

[7] = molecular target: Mitogen-activated protein kinase 10 (Mus musculus) (UniProt Q61831); experiment: JNK3 AlphaScreen Assay (AID 530; active means well fitted curve in either direction with a large enough effect, not every such curve was filed as active;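 further: kinase came from lysate of stimulated human HepG2 cells; signal reports phosphorylation of biotinylated GST-cJun 1-79 at Ser73 with 10 µM ATP; on the % scale 0 is the no-effect control and ±100 the full control effect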)
How it was run: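 Activity was read by AlphaScreen after JNK3-containing HepG2 lysate (cytokine pre-activated) phosphorylated biotinylated GST-cJun with 10 uM ATP at room temperature. Phospho-Ser73 cJun antibody with Protein-A acceptor beads provided detection.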

[8] = molecular target: 3',5'-cyclic-AMP phosphodiesterase 4B (Homo sapiens) (UniProt Q07343); experiment: qHTS Assay for Inhibitors of PDE-IV (AID 607; active means well fitted activation curve with a large enough effect in the main read-out, with a control signal flat, not every such curve was filed as active; further: % of control where 0% means no effect)
How it was run: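 The readout is membrane depolarisation from a cAMP-sensing CNG channel, detected with a potential dye at ex 535/em 590. Cells were HEK293-derived (endogenous PDE-IV) at 1000 cells/well, titrated up to 22.9 uM final.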

[9] = molecular target: Guanine nucleotide-binding protein G(i) subunit alpha-1 (Homo sapiens) (UniProt P63096); experiment: qHTS Assay for Inhibitors of RGS12 GoLoco Motif Activity (Green Fluorophore) (AID 879);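 further: 0% = labeled peptide with Gαi1 and full inhibition = labeled peptide alone without protein; negative values mean loss of peptide binding seen as reduced polarization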
How it was run: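 A drop in FITC polarization marked displacement of the FITC-tagged RGS12 GoLoco peptide (10 nM) from Gαi1 (50 nM). Compounds were incubated 10 min at room temperature in Tris pH 7.5 buffer containing 150 mM NaCl, 0.1 mM GDP and 0.05% NP40; unlabeled peptide titration served as control.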

[10] = qHTS Assay for Identification of Small Molecule Antagonists for NFkB Signaling Pathway (AID 895; active means well fitted inhibition curve with a large enough effect in the signal ratio, with a control signal flat, not every such curve was filed as active; the % refers to the signal ratio; further: on the % scale 0 is the no-effect control and ±100 the full control effect)
How it was run: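 ME-180 NFkB-bla cells (beta-lactamase under NFkB response element), plated overnight, treated with compound then 10 pM TNF alpha (about EC50) for 5 hrs at 37 C. LiveBLAzer FRET read at 460/530 nm emission, 405 nm excitation.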

[11] = qHTS Assay for Identification of Small Molecule Agonists for Thrombopoietin (TPO) Signaling Pathway (AID 917); further: on the % scale 0 is the no-effect control and ±100 the full control effect
How it was run: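 Luciferase reporter (Glycoprotein IIb promoter) in IL-3-deprived Ba/F3 cells carrying human TPO receptor; compounds co-added with 26 pM TPO, incubated 24 h, 37 C. Steadylite luminescence measured after 10 min.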

[12] = molecular target: Muscarinic acetylcholine receptor M1 (Rattus norvegicus) (UniProt P08482); experiment: qHTS Assay for Antagonists of Acetylcholine Muscarinic M1 Receptor: Measurement of IP-One Response (AID 944); further: nearly all actives have a fitted effect of over 75% in size
How it was run: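 Antagonist mode with rat M1 receptor transfected into CHO cells. Compound is added first for 10 min, carbachol at its EC80 follows for 30 min, and lysis reagents then allow TR-FRET detection of accumulated IP1.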

[13] = molecular target: Pyruvate kinase (Leishmania mexicana) (UniProt Q27686); experiment: qHTS Validation Assay for Inhibitors of Leishmania Mexicana Pyruvate Kinase (AID 945);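 further: 0% = DMSO only neutral control wells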
How it was run: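 Substrate mix (0.5 mM PEP, 0.1 mM ADP, 7 mM MgCl2, 50 mM KCl, pH 7.2 imidazole) received compound by pin tool, then 0.2 nM LmPYK E451W. After 1 h at room temperature, PKLight was added and luminescence measured.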

[14] = molecular target: Pyruvate kinase PKM (Homo sapiens) (UniProt P14618); experiment: qHTS Assay for Activators of Human Muscle Pyruvate Kinase (AID 954; active means well fitted curve in the direction sought with a large enough effect, not every such curve was filed as active;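 further: 0% = uninhibited enzyme and -100% = no enzyme or full thiadiazolimine inhibition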)
How it was run: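 PKM2, human, >95% pure, 0.1 nM; PEP 0.5 mM (Km), ADP 0.1 mM; 50 mM imidazole pH 7.2, 50 mM KCl, 0.01% Tween 20, 0.05% BSA; 1 h RT; luciferase luminescence readout.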

[15] = molecular target: Alpha-galactosidase A (Homo sapiens) (UniProt P06280); experiment: Counterscreen for Glucocerebrosidase Inhibitors: qHTS Assay for Human alpha-Galactosidase at pH 4.5 (AID 992); further: 0% is about no effect
How it was run: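 Fluorogenic 4-MU alpha-D-galactoside (80 uM) hydrolysis, 2 nM enzyme, pH 4.5 citrate buffer + 0.005% Tween-20; 20 min RT; NaOH/glycine pH 10 stop; Ex365/Em440. Compounds titrated 0.7 nM–77 uM; Hill-equation AC50.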

[16] = molecular target: alpha-glucosidase (Oryza sativa, rice) (UniProt Q653V4); experiment: Counterscreen for Glucocerebrosidase Inhibitors: qHTS Assay for Rice alpha-Glucosidase at pH 5.0 (AID 997);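 further: 0% = full activity with enzyme and -100% = basal without enzyme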
How it was run: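 Endpoint fluorogenic assay at pH 5.0: compounds (0.7 nM to 77 uM) titrated against 4 nM rice enzyme and 400 uM 4-MU-alpha-glucoside for 20 min at room temperature; NaOH/glycine stop, read ex 365/em 440 nm, Hill-fitted AC50.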

[17] = molecular target: Cytochrome P450 2D6 (Homo sapiens) (UniProt P10635); experiment: qHTS Assay for Inhibitors and Substrates of Cytochrome P450 2D6 (AID 891);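 further: luciferin methyl ether substrate demethylated by CYP2D6 with NADPH regeneration; on the % scale 0 is the no-effect control and ±100 the full control effect; nearly all actives have a fitted effect of over 60% in size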
How it was run: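 Luminescent read-out of luciferin formed by 5 nM human CYP2D6 demethylating 30 uM Luciferin-ME EGE (Km level) over 60 min at room temperature after NADPH regeneration addition. Data normalized to full inhibition by 1.43 uM quinidine.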

[18] = molecular target: Cytochrome P450 2C19 (Homo sapiens) (UniProt P33261); experiment: qHTS Assay for Inhibitors and Substrates of Cytochrome P450 2C19 (AID 899); further: on the % scale 0 is the no-effect control and ±100 the full control effect; nearly all actives have a fitted effect of over 60% in size
How it was run: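 Luminescent read-out of luciferin formed from Luciferin-H EGE (10uM, equal to KM). Enzyme 5nM in 50mM KPO4; compound added, 10 min at 37C, then NADPH regenerating system for 60 min at 37C. Full inhibition defined by 57uM ketoconazole.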

[19] = molecular target: Cytochrome P450 3A4 (Homo sapiens) (UniProt P08684); experiment: qHTS Assay for Activators of Cytochrome P450 3A4 (AID 885); further: nearly all actives have a fitted effect of over 65% in size
How it was run: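 Activators are scored by enhanced luminescence from CYP3A4 conversion of luciferin-PPXE (25uM, equal to KM) to luciferin, after 60 min at RT with an NADPH-regenerating system.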

Chain of Cytochrome P450 1A2 (Homo sapiens) (P05177 whole entry, looked up): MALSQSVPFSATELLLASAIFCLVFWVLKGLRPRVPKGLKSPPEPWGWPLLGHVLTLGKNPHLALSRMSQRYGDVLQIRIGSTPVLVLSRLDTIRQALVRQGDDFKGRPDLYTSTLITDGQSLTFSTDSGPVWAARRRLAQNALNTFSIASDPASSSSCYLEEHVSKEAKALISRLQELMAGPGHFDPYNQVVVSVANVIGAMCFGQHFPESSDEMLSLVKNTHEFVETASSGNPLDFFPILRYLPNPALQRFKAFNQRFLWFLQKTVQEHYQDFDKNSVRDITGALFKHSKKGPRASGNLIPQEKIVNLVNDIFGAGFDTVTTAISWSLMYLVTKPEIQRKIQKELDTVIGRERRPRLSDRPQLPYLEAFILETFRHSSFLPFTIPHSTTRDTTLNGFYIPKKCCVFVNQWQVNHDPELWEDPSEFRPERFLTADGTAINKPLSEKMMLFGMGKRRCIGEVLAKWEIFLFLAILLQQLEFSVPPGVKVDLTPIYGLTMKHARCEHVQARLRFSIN
Chain of Cytochrome P450 2C19 (Homo sapiens) (P33261 whole entry, looked up): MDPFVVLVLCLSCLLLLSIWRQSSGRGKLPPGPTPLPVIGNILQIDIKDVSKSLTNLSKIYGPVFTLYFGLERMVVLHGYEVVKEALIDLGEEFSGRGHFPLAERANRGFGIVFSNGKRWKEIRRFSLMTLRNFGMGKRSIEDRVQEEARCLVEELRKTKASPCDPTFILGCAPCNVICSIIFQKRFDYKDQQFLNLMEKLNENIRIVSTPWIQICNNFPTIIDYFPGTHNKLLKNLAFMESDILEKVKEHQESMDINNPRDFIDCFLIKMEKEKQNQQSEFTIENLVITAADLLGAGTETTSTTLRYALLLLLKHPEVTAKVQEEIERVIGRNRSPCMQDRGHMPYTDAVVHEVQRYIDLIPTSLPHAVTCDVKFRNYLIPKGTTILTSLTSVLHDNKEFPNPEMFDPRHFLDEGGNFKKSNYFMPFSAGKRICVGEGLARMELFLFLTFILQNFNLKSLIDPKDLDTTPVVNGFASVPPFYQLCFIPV
Chain of Glucocorticoid receptor (Homo sapiens) (P04150 whole entry, looked up, the tested form may be a part): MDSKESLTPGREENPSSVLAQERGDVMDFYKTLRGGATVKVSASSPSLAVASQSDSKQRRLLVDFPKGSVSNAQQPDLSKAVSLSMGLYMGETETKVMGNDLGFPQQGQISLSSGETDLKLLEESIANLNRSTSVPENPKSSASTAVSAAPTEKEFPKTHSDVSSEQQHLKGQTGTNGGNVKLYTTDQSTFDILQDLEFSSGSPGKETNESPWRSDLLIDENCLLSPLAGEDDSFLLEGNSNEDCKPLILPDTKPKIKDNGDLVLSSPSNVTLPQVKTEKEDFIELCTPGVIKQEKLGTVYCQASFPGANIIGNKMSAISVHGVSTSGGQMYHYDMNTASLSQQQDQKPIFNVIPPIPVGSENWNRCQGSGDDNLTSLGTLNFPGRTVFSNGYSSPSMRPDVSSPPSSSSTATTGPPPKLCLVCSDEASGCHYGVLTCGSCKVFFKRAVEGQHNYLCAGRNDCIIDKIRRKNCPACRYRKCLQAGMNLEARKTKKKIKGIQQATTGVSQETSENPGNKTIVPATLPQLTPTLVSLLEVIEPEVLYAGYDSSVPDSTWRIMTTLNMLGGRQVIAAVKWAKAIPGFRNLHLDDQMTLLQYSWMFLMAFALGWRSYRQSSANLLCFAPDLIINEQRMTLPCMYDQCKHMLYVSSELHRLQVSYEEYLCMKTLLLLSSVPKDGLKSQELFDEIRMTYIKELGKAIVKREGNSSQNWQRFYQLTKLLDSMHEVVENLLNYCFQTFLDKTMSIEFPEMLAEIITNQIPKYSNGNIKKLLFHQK
Chain of Pyruvate kinase (Leishmania mexicana) (Q27686 2-499 E452W): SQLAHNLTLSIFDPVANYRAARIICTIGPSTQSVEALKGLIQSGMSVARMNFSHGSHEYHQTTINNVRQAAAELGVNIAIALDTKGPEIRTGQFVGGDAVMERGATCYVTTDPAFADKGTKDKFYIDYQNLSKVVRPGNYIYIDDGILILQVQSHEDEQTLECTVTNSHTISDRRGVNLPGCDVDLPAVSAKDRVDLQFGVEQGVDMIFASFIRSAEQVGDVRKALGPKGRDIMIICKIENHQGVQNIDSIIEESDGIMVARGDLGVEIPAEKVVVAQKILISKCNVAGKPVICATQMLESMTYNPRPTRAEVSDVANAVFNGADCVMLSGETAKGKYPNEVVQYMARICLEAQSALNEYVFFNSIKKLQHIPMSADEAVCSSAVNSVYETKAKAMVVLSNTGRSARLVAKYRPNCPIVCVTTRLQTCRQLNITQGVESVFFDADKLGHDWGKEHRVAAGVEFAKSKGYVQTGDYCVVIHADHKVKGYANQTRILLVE
Chain of Alpha-galactosidase A (Homo sapiens) (P06280 whole entry, looked up): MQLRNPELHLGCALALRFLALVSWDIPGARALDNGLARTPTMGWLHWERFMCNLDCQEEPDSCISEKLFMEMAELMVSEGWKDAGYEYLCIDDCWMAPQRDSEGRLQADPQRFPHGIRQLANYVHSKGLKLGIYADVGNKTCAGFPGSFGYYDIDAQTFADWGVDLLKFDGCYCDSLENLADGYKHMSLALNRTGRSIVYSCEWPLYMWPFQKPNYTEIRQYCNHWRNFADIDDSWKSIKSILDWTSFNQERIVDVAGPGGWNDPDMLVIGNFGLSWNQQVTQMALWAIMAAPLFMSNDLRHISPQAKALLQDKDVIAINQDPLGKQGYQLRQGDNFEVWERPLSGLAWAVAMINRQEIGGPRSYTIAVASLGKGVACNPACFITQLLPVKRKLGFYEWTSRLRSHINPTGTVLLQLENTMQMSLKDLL
Chain of Muscarinic acetylcholine receptor M1 (Rattus norvegicus) (P08482 whole entry, looked up): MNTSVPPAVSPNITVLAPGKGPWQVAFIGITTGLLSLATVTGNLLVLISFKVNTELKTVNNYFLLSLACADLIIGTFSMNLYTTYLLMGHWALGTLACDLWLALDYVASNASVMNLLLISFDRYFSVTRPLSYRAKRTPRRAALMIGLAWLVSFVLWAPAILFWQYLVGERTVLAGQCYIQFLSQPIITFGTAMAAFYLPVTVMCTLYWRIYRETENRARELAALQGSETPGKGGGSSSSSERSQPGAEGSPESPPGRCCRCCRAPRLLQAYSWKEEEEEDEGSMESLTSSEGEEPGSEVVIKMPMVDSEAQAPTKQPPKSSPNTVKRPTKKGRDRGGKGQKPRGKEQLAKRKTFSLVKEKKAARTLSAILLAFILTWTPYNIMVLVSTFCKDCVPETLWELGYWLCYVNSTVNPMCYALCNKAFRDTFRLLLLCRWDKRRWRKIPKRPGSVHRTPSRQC
Chain of Guanine nucleotide-binding protein G(i) subunit alpha-1 (Homo sapiens) (P63096 whole entry, looked up): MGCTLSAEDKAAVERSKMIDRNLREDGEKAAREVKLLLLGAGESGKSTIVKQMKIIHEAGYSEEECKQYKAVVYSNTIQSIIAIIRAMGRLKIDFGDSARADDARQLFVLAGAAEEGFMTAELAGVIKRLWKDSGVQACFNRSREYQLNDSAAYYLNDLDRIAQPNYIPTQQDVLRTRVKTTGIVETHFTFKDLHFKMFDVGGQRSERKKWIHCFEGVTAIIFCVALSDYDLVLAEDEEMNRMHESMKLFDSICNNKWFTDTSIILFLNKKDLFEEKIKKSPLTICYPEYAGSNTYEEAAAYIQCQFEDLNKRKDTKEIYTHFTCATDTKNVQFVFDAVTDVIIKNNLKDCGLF
Chain of 3',5'-cyclic-AMP phosphodiesterase 4B (Homo sapiens) (Q07343 whole entry, looked up): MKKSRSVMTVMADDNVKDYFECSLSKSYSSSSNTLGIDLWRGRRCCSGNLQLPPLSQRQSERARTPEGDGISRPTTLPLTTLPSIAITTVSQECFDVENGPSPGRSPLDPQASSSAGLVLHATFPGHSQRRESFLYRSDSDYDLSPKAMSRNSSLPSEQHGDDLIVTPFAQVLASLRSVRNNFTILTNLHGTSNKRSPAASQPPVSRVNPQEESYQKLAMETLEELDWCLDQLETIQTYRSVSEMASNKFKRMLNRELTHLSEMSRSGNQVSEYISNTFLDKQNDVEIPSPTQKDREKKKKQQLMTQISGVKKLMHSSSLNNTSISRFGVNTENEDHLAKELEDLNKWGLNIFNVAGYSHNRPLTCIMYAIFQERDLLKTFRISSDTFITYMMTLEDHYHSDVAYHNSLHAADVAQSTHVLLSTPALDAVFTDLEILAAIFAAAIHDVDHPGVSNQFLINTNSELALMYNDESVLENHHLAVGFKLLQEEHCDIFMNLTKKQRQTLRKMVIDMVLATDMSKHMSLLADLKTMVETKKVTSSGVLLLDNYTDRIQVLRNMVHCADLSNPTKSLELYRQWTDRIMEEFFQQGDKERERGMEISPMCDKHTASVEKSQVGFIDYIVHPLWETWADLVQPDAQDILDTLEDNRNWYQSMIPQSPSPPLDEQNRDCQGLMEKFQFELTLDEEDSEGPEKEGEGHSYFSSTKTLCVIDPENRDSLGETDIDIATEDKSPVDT
Chain of Pyruvate kinase PKM (Homo sapiens) (P14618 whole entry, looked up): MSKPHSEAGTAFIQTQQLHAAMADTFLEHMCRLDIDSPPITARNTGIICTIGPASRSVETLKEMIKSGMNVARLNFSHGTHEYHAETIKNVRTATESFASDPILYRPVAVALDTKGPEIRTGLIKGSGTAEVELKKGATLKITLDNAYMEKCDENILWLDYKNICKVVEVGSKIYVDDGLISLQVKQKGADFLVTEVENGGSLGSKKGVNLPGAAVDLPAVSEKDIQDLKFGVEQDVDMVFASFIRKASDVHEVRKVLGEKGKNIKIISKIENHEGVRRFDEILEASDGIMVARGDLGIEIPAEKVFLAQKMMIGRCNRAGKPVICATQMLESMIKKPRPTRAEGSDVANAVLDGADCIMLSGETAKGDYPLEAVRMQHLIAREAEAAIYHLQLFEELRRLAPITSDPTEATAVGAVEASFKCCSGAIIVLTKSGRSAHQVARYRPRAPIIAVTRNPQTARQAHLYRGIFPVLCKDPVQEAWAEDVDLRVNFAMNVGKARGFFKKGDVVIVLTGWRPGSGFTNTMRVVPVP

NC(=O)C1=CN([C@@H]2O[C@@H](COP(=O)(O)OP(=O)(O)OC[C@@H]3O[C@H](n4cnc5c(N)ncnc54)[C@@H](OP(=O)(O)O)[C@@H]3O)[C@H](O)[C@@H]2O)C=CC1
inactive: activity change, negative = inhibition [1] 7.61% [at 38 µM] | Potency [2] | activity change, negative = inhibition [3] 0.746% [at 38 µM] | activity, negative = inhibition [4] -8.82% [at 38 µM] | Potency [5] > 46 µM | Potency [6] > 46 µM | Potency [7] | Potency [8] | outcome [9] | Potency [10] | outcome [11] | Potency [12] | outcome [13] | outcome [14] | outcome [15] | Potency [16]

C[C@@H]1O[C@@H](n2cc(F)c(=O)[nH]c2=O)[C@H](O)[C@@H]1O
inactive: activity change, negative = inhibition [1] -3.92% [at 38 µM] | Potency [2] | activity change, negative = inhibition [3] 3.74% [at 38 µM] | activity, negative = inhibition [4] 21.9% [at 38 µM] | Potency [5] > 46 µM | Potency [6] > 46 µM | Potency [7] | Potency [8] | outcome [9] | Potency [10] | outcome [11] | Potency [12] | outcome [13] | outcome [15] | Potency [16]

O=C(O)CCCCCC[C@@H]1C(=O)NC(=O)N1CC[C@@H](O)C1CCCCC1
inactive: activity change, negative = inhibition [1] -8.86% [at 38 µM] | Potency [2] | activity change, negative = inhibition [3] -9.7% [at 38 µM] | activity, negative = inhibition [4] 3.65% [at 38 µM] | Potency [5] > 46 µM | Potency [6] > 46 µM | Potency [7] | Potency [8] | Potency [17] | Potency [18]

CC1=C(C(=O)O)N2C(=O)[C@@H](NC(=O)[C@@H](N)C3=CCC=CC3)[C@@H]2SC1
inactive: activity change, negative = inhibition [1] 0.806% [at 38 µM] | Potency [2] | activity change, negative = inhibition [3] 1.78% [at 38 µM] | activity, negative = inhibition [4] -5.32% [at 38 µM] | Potency [5] > 46 µM | Potency [6] > 46 µM | Potency [7] | Potency [8] | outcome [9] | Potency [19] | Potency [17] | Potency [18] | outcome [11] | Potency [12] | outcome [13] | outcome [15] | Potency [16]

CN1CCc2c(cc(O)c(O)c2Cl)[C@H](c2cccc(Cl)c2)C1
inactive: activity change, negative = inhibition [1] 26% [at 38 µM] | Potency [2] | activity change, negative = inhibition [3] -25.3% [at 38 µM] | activity, negative = inhibition [4] -20% [at 38 µM] | Potency [5] > 46 µM | Potency [6] > 46 µM | Potency [7] | Potency [8] | outcome [9] | outcome [13] | outcome [14] | outcome [15] | Potency [16]

CSC(N)=NCCC[C@@H](N)C(=O)O
inactive: activity change, negative = inhibition [1] 19.2% [at 38 µM] | Potency [2] | activity change, negative = inhibition [3] 6.92% [at 38 µM] | activity, negative = inhibition [4] 10.5% [at 38 µM] | Potency [5] > 46 µM | Potency [6] > 46 µM | Potency [7] | Potency [8] | outcome [9] | Potency [18] | Potency [12] | outcome [13] | outcome [15] | Potency [16]
